In PubChem BioAssay (EPA / NIEHS) one finds outcome and AC50 data, which are given here for four molecules.

The nature of test [1]: ATG_CRE_CIS: Attagene CIS-FACTORIAL HepG2 Assay for human cAMP Responsive Element (CRE) binding protein 3 (AID 2282926). Particulars: HepG2 CRE cis-reporter, Attagene multiplexed mRNA; actives raise or lower the signal. The essentials: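 Induced reporter mRNA from a CRE cis element, measured in HepG2 among many multiplexed units at 24 h. Detection used RT-PCR plus capillary electrophoresis of fluorescent fragments; DMSO served as negative control.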

For test [2], the target named is CCAAT/enhancer-binding protein beta (Homo sapiens) (UniProt P17676). The experiment in a line: ATG_C_EBP_CIS: Attagene CIS-FACTORIAL HepG2 Assay for human CCAAT/Enhancer Binding Protein (C/EBP) beta (AID 2282927). Particulars: HepG2 Attagene cis-factorial transcription factor reporter; actives raise or lower the signal. The essentials: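 Endogenous transcription factor activity in human liver HepG2 cells is inferred from induction of a CEBPB-linked reporter mRNA. Exposure lasts 24 h; activity is fitted in both directions relative to DMSO.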

The nature of test [3]: ATG_CMV_CIS: Attagene CIS-FACTORIAL HepG2 Assay for human CMV (Internal Marker) (AID 2282928).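 Also: endpoint acts as a background internal control marker rather than a target.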 Particulars: HepG2 CMV promoter reporter, transcription factor profiling; actives raise or lower the signal. The essentials:
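Readout: fluorescent reporter cDNA fragments separated by capillary electrophoresis after RT-PCR and HpaI cut. Cells: HepG2 carrying transfected cis-promoter reporter constructs, dosed 24 h. Endpoint serves as background internal-marker control, fit bidirectionally versus DMSO.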

The nature of test [4]: ATG_DR4_LXR_CIS: Attagene CIS-FACTORIAL HepG2 Assay for human Liver X Receptor (LXR), DR4 submotif (AID 2282929). Particulars: HepG2 Attagene DR4 cis-reporter, mRNA transcription; actives raise or lower the signal. The essentials: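 Fluorescence intensity of labelled reporter cDNA fragments, separated by capillary electrophoresis, gives the signal. HepG2 cells bearing cis-regulated reporter constructs were treated 24 h; activity fitted bidirectionally relative to DMSO negative control.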

A short description of test [5]: ATG_AP_1_CIS: Attagene CIS-FACTORIAL HepG2 Assay for human Activator Protein 1 (AP-1) (AID 2282931). Particulars: HepG2 Attagene cis-factorial AP-1 reporter mRNA; actives raise or lower the signal. The gist of the method: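 Multiplexed HepG2 reporter assay, 24 h dosing. mRNA induction detected by RT-PCR plus capillary electrophoresis. Activity fitted in both directions against DMSO.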

The nature of test [6]: ATG_AP_2_CIS: Attagene CIS-FACTORIAL HepG2 Assay for human Activator Protein 2 (AP-2) (AID 2282932). Particulars: HepG2 AP-2 cis-reporter, Attagene transcription factor profiling; actives raise or lower the signal. The essentials: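 Endogenous transcription factor activity is reported through transfected multiplex reporter constructs in HepG2, after 24 h of compound exposure. Transcripts were quantified by RT-PCR and capillary electrophoresis of fluorescent fragments. Bidirectional fit against DMSO.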

A short description of test [7]: ATG_BRE_CIS: Attagene CIS-FACTORIAL HepG2 Assay for human Bone Morphogenetic Protein (BMP) Response Element (BRE) (AID 2282933). Particulars: HepG2 BMP response element reporter, Attagene transcription factor profiling; actives raise or lower the signal. The gist of the method: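 HepG2 cells transiently transfected with multiplexed cis-element reporter units were dosed with chemical for 24 h. Reporter mRNA was measured by RT-PCR with fluorescent labelling, HpaI digestion and capillary electrophoresis; bidirectional fitting relative to DMSO.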

For test [8], the target named is Transcription factor E2F1 (Homo sapiens) (UniProt Q01094). The experiment in a line: ATG_E2F_CIS: Attagene CIS-FACTORIAL HepG2 Assay for human E2F Transcription Factor 1 (AID 2282935). Particulars: HepG2 Attagene cis-reporter, E2F reporter RNA transcripts; actives raise or lower the signal. The gist of the method:
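Gain or loss of reporter transcript, fitted against DMSO, reflects E2F1-driven transcription. Transiently transfected HepG2 dosed 24 h before RNA isolation. Quantified by fluorescent RT-PCR products separated by capillary electrophoresis.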

Test [9] is described as follows: ATG_E_Box_CIS: Attagene CIS-FACTORIAL HepG2 Assay for human Enhancer Box (E-box) (AID 2282936). Particulars: HepG2 E-box cis-reporter transcription, actives raise or lower the signal. The gist of the method:
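E-box-driven reporter transcripts measured in transiently transfected HepG2 after 24 h exposure: RNA reverse-transcribed, PCR-amplified, fluorescently labelled, digested and resolved by capillary electrophoresis. Gain or loss relative to DMSO.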

The nature of test [10]: ATG_M_61_CIS: Attagene CIS-FACTORIAL HepG2 Assay for M61 Transcription Factor (Internal Marker) (AID 2282937). Particulars: HepG2 Attagene CIS-FACTORIAL M61 internal marker reporter; actives raise or lower the signal. The gist of the method:
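Endogenous transcription factor activity in HepG2 is read through transiently transfected cis-element reporter units. After 24 h dosing, RNA undergoes reverse transcription, PCR and primer extension with 6-FAM before capillary electrophoresis; DMSO-referenced bidirectional fit.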

Test [11] can be described thus: ATG_EGR_CIS: Attagene CIS-FACTORIAL HepG2 Assay for human Early Growth Response 1 (EGR1) (AID 2282938). Particulars: HepG2 Attagene CIS-FACTORIAL EGR reporter mRNA; actives raise or lower the signal. The essentials:
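Activity is taken as induction or loss of reporter mRNA versus DMSO, fitted bidirectionally. Transcripts from cis-regulated reporter units in transiently transfected HepG2 were measured after 24 h by RT-PCR with capillary electrophoresis.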

Test [12] is described as follows: ATG_M_19_CIS: Attagene CIS-FACTORIAL HepG2 Assay for M19 Transcription Factor (Internal Marker) (AID 2282939). Particulars: HepG2 Attagene CIS-FACTORIAL M19 internal marker reporter; actives raise or lower the signal. The essentials: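 HepG2 cells transiently transfected with cis-regulated multiple reporter transcription units were dosed for 24 h; reporter mRNA was quantified by RT-PCR, 6-FAM primer-extension labelling, HpaI digestion and capillary electrophoresis, with bidirectional fitting against DMSO baseline.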

Test [13] is described as follows: ATG_Ets_CIS: Attagene CIS-FACTORIAL HepG2 Assay for human Erythroblast Transformation Specific (ETS) (AID 2282941). Particulars: HepG2 ETS cis-reporter transcription, actives raise or lower the signal. The gist of the method: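 RT-PCR/capillary electrophoresis fluorescence read-out of reporter mRNA; HepG2 transient multi-reporter transfection; 24 h compound exposure; gain or loss of signal fitted bidirectionally relative to DMSO.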

Test [14] has as its target Hepatocyte nuclear factor 3-beta (Homo sapiens) (UniProt Q9Y261). The experiment in a line: ATG_FoxA2_CIS: Attagene CIS-FACTORIAL HepG2 Assay for human Forkhead box A2 (FOXA2) (AID 2282942). Particulars: HepG2 cis-reporter transcription factor activity, 24 h; actives raise or lower the signal. The gist of the method:
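Reporter transcript induction is measured by fluorescence after capillary electrophoresis of RT-PCR products from HepG2 cells exposed 24 h. Cis-regulated reporter units report endogenous factor activity; curves fitted both directions against DMSO.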

Test [15] in a line: ATG_FoxO_CIS: Attagene CIS-FACTORIAL HepG2 Assay for human Forkhead box O (FoxO) (AID 2282943). Particulars: HepG2 Attagene cis-reporter, FoxO element, mRNA; actives raise or lower the signal. The essentials: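 HepG2, transient MRTU transfection (cis element, endogenous TFs). Dose 24 h. TriZol RNA → oligo(dT) RT → PCR → 6-FAM primer extension → HpaI cut → CE. Gain/loss vs DMSO.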

Test [16] can be described thus: ATG_GATA_CIS: Attagene CIS-FACTORIAL HepG2 Assay for human GATA Binding Protein (AID 2282944). Particulars: HepG2 GATA cis-element reporter, Attagene multiplex mRNA; actives raise or lower the signal. The gist of the method:
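HepG2 cells transiently transfected with multiplexed cis-element reporter units reflecting endogenous transcription factor activity; reporter mRNA measured after 24 h dosing by RT-PCR, 6-FAM labeling, HpaI digestion and capillary electrophoresis. Bidirectional fitting versus DMSO baseline.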

A short description of test [17]: ATG_GLI_CIS: Attagene CIS-FACTORIAL HepG2 Assay for human Zinc Finger Protein GLI1 (AID 2282945). Particulars: HepG2, Attagene cis-factorial reporter mRNA, GLI element; actives raise or lower the signal. The gist of the method: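 Bidirectional curve fits relative to DMSO, using reporter mRNA levels from RT-PCR plus capillary electrophoresis. Cells were HepG2 transiently carrying cis-regulated reporter constructs, harvested 24 h after dosing.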

For test [18], the target named is Aryl hydrocarbon receptor (Homo sapiens) (UniProt P35869). The experiment in a line: ATG_Ahr_CIS: Attagene CIS-FACTORIAL HepG2 Assay for human Aryl Hydrocarbon Receptor (Ahr) (AID 2282930). Particulars: HepG2 AhR cis-factorial reporter transcription; actives raise or lower the signal. The essentials: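 Transient MRTU transfection of HepG2 → 24 h compound exposure → total RNA, oligo(dT) RT → PCR, 6-FAM extension, HpaI cut → CE fluorescence. DMSO = baseline; bidirectional curve fit.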

In test [19] the target is Bile acid receptor (Homo sapiens) (UniProt Q96RI1). The experiment in a line: ATG_IR1_CIS: Attagene CIS-FACTORIAL HepG2 Assay for human Nuclear Receptor Subfamily 1 Group H Member 4 (NR1H4), IR1 submotif (AID 2282946). Particulars: IR1 reporter transcription, actives raise or lower the signal. The essentials:
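HepG2 cells transiently transfected with multiplexed cis-element reporter units read endogenous transcription factor activity. After 24 h compound exposure, reporter mRNA was quantified by RT-PCR, fluorescent labelling, HpaI digestion and capillary electrophoresis; bidirectional fitting versus DMSO baseline.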

Active and inactive are the calls of the source. The calls were made as follows: active = hit-call score of the fitted dose curve at least 0.9, where 1 is the maximum; inactive = score below 0.9.

CCAAT/enhancer-binding protein beta (Homo sapiens), sequence (P17676 whole entry, looked up): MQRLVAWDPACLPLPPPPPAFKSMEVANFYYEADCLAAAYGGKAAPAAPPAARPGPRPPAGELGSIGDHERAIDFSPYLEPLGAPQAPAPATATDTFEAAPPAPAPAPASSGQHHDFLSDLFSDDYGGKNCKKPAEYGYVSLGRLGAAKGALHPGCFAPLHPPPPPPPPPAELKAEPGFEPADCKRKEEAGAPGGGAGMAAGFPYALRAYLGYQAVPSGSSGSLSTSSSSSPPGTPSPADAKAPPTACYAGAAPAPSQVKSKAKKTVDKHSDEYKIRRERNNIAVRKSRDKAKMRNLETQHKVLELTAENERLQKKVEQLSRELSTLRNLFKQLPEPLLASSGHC
Aryl hydrocarbon receptor (Homo sapiens), sequence (P35869 whole entry, looked up): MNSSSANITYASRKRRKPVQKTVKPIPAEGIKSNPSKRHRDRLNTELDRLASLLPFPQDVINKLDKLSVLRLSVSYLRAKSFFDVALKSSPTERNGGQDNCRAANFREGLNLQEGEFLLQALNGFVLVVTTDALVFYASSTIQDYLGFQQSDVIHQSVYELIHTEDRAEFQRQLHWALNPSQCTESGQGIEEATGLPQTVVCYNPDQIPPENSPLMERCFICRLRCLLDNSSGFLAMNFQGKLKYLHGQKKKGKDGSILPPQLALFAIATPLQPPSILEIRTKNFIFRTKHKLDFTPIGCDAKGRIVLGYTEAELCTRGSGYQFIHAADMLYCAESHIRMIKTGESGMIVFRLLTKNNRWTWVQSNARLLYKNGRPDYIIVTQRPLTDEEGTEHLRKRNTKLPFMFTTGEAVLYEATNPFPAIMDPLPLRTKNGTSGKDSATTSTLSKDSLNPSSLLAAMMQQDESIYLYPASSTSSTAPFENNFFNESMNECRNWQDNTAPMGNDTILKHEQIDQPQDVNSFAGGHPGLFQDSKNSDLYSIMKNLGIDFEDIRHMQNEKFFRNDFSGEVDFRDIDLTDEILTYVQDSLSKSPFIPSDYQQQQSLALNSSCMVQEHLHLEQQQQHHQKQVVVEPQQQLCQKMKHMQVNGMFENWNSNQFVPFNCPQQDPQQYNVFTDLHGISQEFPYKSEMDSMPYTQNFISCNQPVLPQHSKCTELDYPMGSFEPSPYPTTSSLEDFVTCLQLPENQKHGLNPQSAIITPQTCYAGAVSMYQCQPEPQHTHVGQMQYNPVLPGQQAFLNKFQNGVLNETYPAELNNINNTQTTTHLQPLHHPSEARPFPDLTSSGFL
Bile acid receptor (Homo sapiens), sequence (Q96RI1 whole entry, looked up): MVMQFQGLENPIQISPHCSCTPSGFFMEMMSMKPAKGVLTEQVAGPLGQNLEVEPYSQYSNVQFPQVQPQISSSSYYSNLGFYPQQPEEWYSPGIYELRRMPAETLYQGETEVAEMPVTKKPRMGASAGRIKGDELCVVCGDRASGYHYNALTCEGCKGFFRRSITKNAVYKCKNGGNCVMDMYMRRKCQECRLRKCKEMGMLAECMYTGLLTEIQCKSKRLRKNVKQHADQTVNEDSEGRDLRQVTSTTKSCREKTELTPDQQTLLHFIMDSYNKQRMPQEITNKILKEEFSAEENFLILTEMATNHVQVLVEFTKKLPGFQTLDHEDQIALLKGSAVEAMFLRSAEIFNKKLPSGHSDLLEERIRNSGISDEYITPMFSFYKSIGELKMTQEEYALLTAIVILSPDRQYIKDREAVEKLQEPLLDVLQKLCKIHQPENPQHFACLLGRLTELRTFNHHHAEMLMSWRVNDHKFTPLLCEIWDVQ
Transcription factor E2F1 (Homo sapiens), sequence (Q01094 whole entry, looked up): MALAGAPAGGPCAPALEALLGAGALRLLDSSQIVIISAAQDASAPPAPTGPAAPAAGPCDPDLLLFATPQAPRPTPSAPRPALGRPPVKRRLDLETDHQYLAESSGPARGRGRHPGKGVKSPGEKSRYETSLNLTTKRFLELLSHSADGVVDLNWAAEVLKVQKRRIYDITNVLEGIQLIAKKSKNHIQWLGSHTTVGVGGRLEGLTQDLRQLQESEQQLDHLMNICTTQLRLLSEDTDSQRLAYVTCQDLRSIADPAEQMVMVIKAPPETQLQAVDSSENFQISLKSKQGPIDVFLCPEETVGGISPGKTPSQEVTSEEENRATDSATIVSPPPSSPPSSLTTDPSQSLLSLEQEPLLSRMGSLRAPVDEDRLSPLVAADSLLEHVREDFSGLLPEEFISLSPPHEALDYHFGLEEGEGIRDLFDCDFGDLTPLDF
Hepatocyte nuclear factor 3-beta (Homo sapiens), sequence (Q9Y261 whole entry, looked up): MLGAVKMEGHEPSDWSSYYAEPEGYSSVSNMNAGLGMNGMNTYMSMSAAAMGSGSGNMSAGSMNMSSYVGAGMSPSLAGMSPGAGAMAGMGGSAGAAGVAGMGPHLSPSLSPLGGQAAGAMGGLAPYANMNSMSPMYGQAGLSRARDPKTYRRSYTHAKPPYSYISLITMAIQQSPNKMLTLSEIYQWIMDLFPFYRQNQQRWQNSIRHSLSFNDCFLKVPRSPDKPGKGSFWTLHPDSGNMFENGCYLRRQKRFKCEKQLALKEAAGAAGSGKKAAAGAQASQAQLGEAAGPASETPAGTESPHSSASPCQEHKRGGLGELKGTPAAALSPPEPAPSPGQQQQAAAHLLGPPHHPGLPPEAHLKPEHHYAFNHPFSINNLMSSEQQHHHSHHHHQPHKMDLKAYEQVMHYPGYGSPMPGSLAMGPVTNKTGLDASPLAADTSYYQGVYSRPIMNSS

With `CCc1cc(C2=C(C(=O)O)N(c3ccccc3C(F)(F)F)S(=O)(=O)c3ccccc32)cc2c1OCO2`, the result in test [1], in test [2], in test [3], in test [4], in test [6] and in test [7] was inactive. Besides, the molecule was classed as inactive in test [8], in test [9], in [10], in test [11], in test [12] and in [13]. The result in [14], in test [15], in [16] and in test [17] was inactive. Moreover, the concentration at half-maximal activity (AC50) in test [5] was 38.6 µM (active).
As to `CN(C)CCCN1c2ccccc2Sc2ccc(Cl)cc21`, the molecule was classed as inactive in [1], in [2], in [3], in test [18], in [6] and in test [7]. Also, the molecule was called inactive in test [8], in test [9], in test [10], in test [12], in [13] and in [14]. The result in test [15], in test [16], in test [17] and in [19] was inactive. Also, the AC50 in [4] is 9.33 µM (active); in test [5], 18.2 µM (active); in test [11], 13.2 µM (active).
On to `NC=O`, for which the molecule was called inactive in test [1], in test [2], in [3], in test [4], in test [18] and in test [5]. Further, the molecule was called inactive in [6], in test [7], in test [8], in test [9], in [10] and in [11]. Besides, the outcome in test [12], in test [13], in test [14], in test [15], in test [16] and in test [17] was inactive. In addition, in [19], the outcome was inactive.
For the molecule `Cc1cn([C@H]2C=C[C@@H](CO)O2)c(=O)[nH]c1=O`, the call in test [1], in test [2], in test [3], in [4], in test [18] and in [5] was inactive. Besides, the result in test [6], in [7], in test [8], in [9], in test [10] and in [11] was inactive. In addition, the molecule was classed as inactive in [12], in [13], in test [14], in [15], in test [16] and in test [17]. In addition, the molecule was called inactive in [19].

By AC50 is commonly meant the concentration at which the activity in the assay is half-maximal.
